This is an account of results in PubChem BioAssay (NCI).

Compounds without any hit were thinned out: in the full panel of roughly 83,000, 20% have a hit.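 Testing used 96-well plates and a 48-hour single-concentration exposure. Example: -40 means 40% of the starting cells died.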 A number with no mark means an inactive call. The source made the active and inactive calls. How the source made its calls: active means growth percent below 10; inactive means the rest.

What all share (experiment): NCI-60 one-dose screen, 48 h (100 = growth as untreated, 0 = no growth, -100 = all killed)
Assay [1] concerns SR leukemia. The following applies: 10 µM unless noted.
The subject of assay [2] is RPMI-8226 leukemia. The conditions noted are these: 10 µM unless noted.
Assay [3] concerns OVCAR-8 ovarian. The following applies: 10 µM unless noted.
Assay [4] has as its system OVCAR-5 ovarian. The conditions noted are these: 10 µM unless noted.
Assay [5] relates to OVCAR-4 ovarian. The conditions noted are these: 10 µM unless noted.
For assay [6], the system named is SK-OV-3 ovarian. The following applies: 10 µM unless noted.
The test system of assay [7] is IGROV1 ovarian. The following applies: 10 µM unless noted.
Assay [8] deals with OVCAR-3 ovarian. The following applies: 10 µM unless noted.
Assay [9] relates to NCI/ADR-RES ovarian. The following applies: 10 µM unless noted.
For assay [10], the system named is T-47D breast. The following applies: 10 µM unless noted.
The test system of assay [11] is BT-549 breast. The conditions noted are these: 10 µM unless noted.
Assay [12] relates to MDA-MB-435 melanoma. The conditions noted are these: 10 µM unless noted.
The subject of assay [13] is SW-620 colon. The following applies: 10 µM unless noted.
Assay [14] deals with MCF7 breast. The conditions noted are these: 10 µM unless noted.
The test system of assay [15] is HCT-116 colon. The conditions noted are these: 10 µM unless noted.
Assay [16] deals with HCC-2998 colon. The conditions noted are these: 10 µM.
The test system of assay [17] is KM12 colon. The conditions noted are these: 10 µM unless noted.

With `O=C1C=CC2(NN=C(c3ccccc3)N2c2cccc(Cl)c2)C(Cl)=C1` (stereo unspecified), the growth in assay [1] was 67.3%; in assay [2], 58.6%; in assay [3], 76%; in assay [4], 92.3%; in assay [5], 70.5%; in assay [6], 70.7%. Besides, the growth in assay [7] was 87.1%; in assay [8], 84.9%; in assay [9] it was 89.7%; in [10] it was 37.9%; in assay [11], 88.5%; in [12], 86.3%. Moreover, the growth in assay [13] was 90.2%; in assay [14] it was 79%; in assay [15], 73.4%; in [16], 105%; in assay [17], 78.1%.
Regarding `COc1cc2ncnc(Oc3cccc(NC(=O)Nc4cc(C(C)(C)C(F)(F)F)on4)c3)c2cc1OC`, the growth is 28.5% in [1]; 30.6% in assay [2]; 25.1% in [3]; 12.8% in assay [4]; 36.3% in assay [5]; -26.5% (active) in assay [6]. Besides, the growth in assay [7] was -11.1% (active); in assay [8], 50.4%; in [9], 23.9%; in [10] it was 9.47% (active); in [11], 37.4%; in assay [12] it was 13.3%. Further, the growth is 27.4% in assay [13]; 37.8% in assay [14]; 10.8% in assay [15]; 52.8% in assay [16]; 42.4% in [17].
Turning to `Cn1c(Nc2ccc(C(F)(F)F)cc2)nc2cc(Oc3ccnc(-c4ncc(C(F)(F)F)[nH]4)c3)ccc21`, the growth was 32.1% in [1]; 86.7% in [2]; 58.1% in assay [3]; 63.2% in assay [4]; 64.7% in [5]; 6.69% (active) in assay [6]. The growth in assay [7] was 33.1%; in assay [8], 58.8%; in [9], 66.3%; in assay [10], 48.5%; in [11], 37.5%; in assay [12] it was 28.8%. Also, the growth is 65.5% in assay [13]; 82.3% in assay [14]; 32.9% in assay [15]; 73% in assay [16]; 58.3% in assay [17].
In the case of `CC(C)(C)c1nc(-c2cccc(NS(=O)(=O)c3c(F)cccc3F)c2F)c(-c2ccnc(N)n2)s1`, the growth was 50.4% in assay [1]; 75.5% in assay [2]; 94.7% in assay [3]; 41.1% in assay [4]; 114% in assay [5]; 71.9% in [6]. Besides, the growth was 64.5% in assay [7]; 103% in assay [8]; 95.5% in assay [9]; 92.6% in assay [10]; 118% in assay [11]; 87.3% in assay [12]. Also, the growth is 73.3% in [13]; 79.7% in assay [14]; 48.1% in assay [15]; 85.1% in assay [16]; 44.6% in [17].
For `C#Cc1cccc(Nc2ncnc3cc(OC)c(OCCCCCCC(=O)NO)cc23)c1`, the growth is 1.46% (active) in assay [1]; -14.9% (active) in assay [2]; -21.5% (active) in [3]; -8.42% (active) in [4]; 6.28% (active) in assay [5]; -58.2% (active) in assay [6]. In addition, the growth in assay [7] is -41.3% (active); in [8], -19.9% (active); in assay [9] it was 14.4%; in [10] it was -24.4% (active); in assay [11], -7.81% (active); in assay [12], -28.1% (active). Further, the growth in assay [13] was -22.6% (active); in assay [14] it was 8.28% (active); in assay [15], -27.4% (active); in assay [16] it was -53.5% (active); in [17] it was 5.62% (active).
As to `Cc1nc(NC(=O)N2CCC[C@H]2C(N)=O)sc1-c1ccnc(C(C)(C)C(F)(F)F)c1`, the growth is 26.2% in [1]; 48.7% in [2]; 48.5% in [3]; 36.5% in assay [4]; 72% in assay [5]; -25.6% (active) in assay [6]. Further, the growth is -23.5% (active) in assay [7]; 39.1% in assay [8]; 60.8% in assay [9]; -34.7% (active) in assay [10]; 50.2% in assay [11]; 49.3% in assay [12]. In addition, the growth in assay [13] is 41.7%; in [14], 13.9%; in [15], 26.4%; in [16], 48.6%; in [17] it was 57.6%.
As for `Cn1ncc(Cl)c1-c1cc(C(=O)N[C@H](CN)Cc2cccc(F)c2)sc1Cl`, the growth in assay [1] was -29.6% (active); in assay [2], -10.3% (active); in [3], 15.5%; in assay [4] it was 35.3%; in assay [5], 35.6%; in assay [6], -12.8% (active). Moreover, the growth in assay [7] is -21.5% (active); in [8], 31%; in [9] it was 28.6%; in [10], -24.7% (active); in assay [11], -4.28% (active); in assay [12], 4.34% (active). The growth in assay [13] is 39.8%; in assay [14] it was -11.7% (active); in [15] it was 12.8%; in assay [16], -78.2% (active); in [17] it was 1.36% (active).
Take `CCN(CC)CCNC(=O)c1c(C)[nH]c(/C=C2\C(=O)Nc3ccc(F)cc32)c1C`: the growth is -9.44% (active) in assay [1]; -10.3% (active) in [2]; 1.47% (active) in assay [3]; 35% in [4]; 23.9% in assay [5]; 26.9% in assay [6]. Besides, the growth in assay [7] is 24.6%; in assay [8] it was 67.9%; in [9] it was 18.4%; in assay [10] it was 80.4%; in assay [11] it was 20.2%; in [12] it was 3.92% (active). In addition, the growth is -2.88% (active) in assay [13]; 7.17% (active) in [14]; -59.4% (active) in assay [15]; 1.98% (active) in assay [16]; 4.04% (active) in assay [17].
